# Source: PubChem BioAssay (several laboratories)
# In the library only some 0.69% were active in any assay of this set; here they are far more common.
# Phagocyt inh: inhibitors of macrophage phagocytosis; actives 0.07% (n = 110,000); inhibition, % at 5 µM; J774A.1 macrophage IgG-bead phagocytosis, imaging;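 active means inhibition above the mean of the plate negative controls plus 5 SD, cut at about 13% in these data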;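 further: phagocytic index as fraction of beads internalized from green versus red external bead signal; plate controls were DMSO negative control for no effect and cytochalasin-D positive control for full effect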
# MRP-1 activ: MRP-1 activation | H69AR cells + doxorubicin, viability rescue, CellTiter-Glo | actives 0.61% (n = 140,000) | viability increase, % at 10 µM | AID 799;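 active means viability gain under doxorubicin at or above a set limit, the compound median plus 3 SD, cut at about 4.7% in these data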;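 further: MRP-1 overexpressing cells given doxorubicin 25 µM after compound pretreatment; 18-22 h compound pretreatment then 72 h with doxorubicin before readout; 0% = doxorubicin-only wells and 100% = vehicle-treated cells without doxorubicin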
# MRP resist rev: MRP-mediated drug resistance reversal; differential viability (reversal), % at 10 µM; actives 0.04% (n = 85,000); AID 602; H69AR cells + 2 uM doxorubicin, CellTiter-Glo, 72 h;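 active means viability drop by adding the cancer drug above about 55%, with treated viability meeting a 40% cutoff, limit read from the data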;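 further: viability without doxorubicin minus viability with 2 µM doxorubicin for each compound; larger differential means the compound sensitizes cells more to doxorubicin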
# * marks the source's active call; other numbers are inactive results; nt = not tested or not shown; [ ] = another dose, or the depositor's remark.
SMILES,Phagocyt inh,MRP-1 activ,MRP resist rev
Cc1ccc(NC(=O)COC(=O)c2cc(Cl)ccc2[N+](=O)[O-])cc1,24*[artifact],1,nt
O=C(CN1CCCCCC1)N1c2ccccc2C=Cc2ccccc21,-1,0,-1
COc1ccc(OC)c(NC(=O)COC(=O)CN(C)S(=O)(=O)c2ccc(C)cc2)c1,-7,-2,nt
O=C(NC1CCCC1)C(c1c[nH]c2ccccc12)N(C(=O)Cn1nnc(-c2ccc(Cl)cc2)n1)c1ccccc1 (configuration not stated),nt,11*,nt
CC(C)NC(=O)C(=O)NCCc1ccc(Cl)cc1,0,4.8*,19
Brc1ccc(-c2csc3ncnc(-n4nnc5ccccc54)c23)cc1,-1,-4,nt
Cc1cccc(C(=O)NNC(=O)c2ccccc2)c1,-3,-2,nt
CCC(Sc1nc(C)cc(=O)[nH]1)C(=O)Nc1nc(-c2ccccc2)cs1 (configuration not stated),-1,-1,3
CN(C)c1oc(-c2ccc(OCc3ccccc3)cc2)nc1C#N,-2,4.7*,2
CCOC(=S)SCC(=O)N1CCc2cc(OC)ccc2C1C1C(=O)CCCC1=O (configuration not stated),0,-2,nt
CCCOC(=S)NC(=O)c1sc2ccccc2c1Cl,nt,5.7*,nt
Cc1ccc(CNC(=O)c2sc3nc4c(c(C(F)(F)F)c3c2N)CCC4)cc1,-1,4.8*,nt
O=C(Nc1cccc(S(=O)(=O)NC2=NCCCCC2)c1)c1cc(-c2ccc(Cl)cc2)nc2ccccc12,nt,-1,nt
CCCCN(C(=O)Cc1cccs1)c1nnc(-c2cccnc2)s1,nt,5.8*,22
CCOC(=O)c1cnn(-c2ccccn2)c1N,1,7.5*,0
CCC(Sc1nc(-c2ccccc2)c(C#N)c(=O)[nH]1)C(=O)Nc1nnc(C)s1 (configuration not stated),2,6.4*,nt
N=C(N)SCc1ccccc1Cl,0,8.6*,nt
O=C(Nc1ccc(OC(F)F)cc1)Nc1cccc(C(F)(F)F)c1,0,-3,-1
CN(C)C(=O)C[n+]1cccc(/C=N/O)c1,-4,-2,nt
CCCn1nnc(NC(=O)c2sc3ccccc3c2Cl)n1,1,-3,-3
CN(C)c1ccc(NC(=O)CSc2nnc(-c3cccs3)n2Cc2ccco2)cc1,0,0,-9
NNc1nc(-c2ccccc2Cl)nc2sc3c(c12)CCCC3,-9,-1,nt
O=C(CCS(=O)(=O)c1cccc2nsnc12)NC1CCCCC1,nt,-2,nt
CCN(CC)S(=O)(=O)c1cc(C)ccc1SC,-3,-1,nt
CC(OC(=O)c1ccccc1Br)C(=O)Nc1nc(-c2cccc([N+](=O)[O-])c2)cs1 (configuration not stated),-14,2,nt
SMILES,Phagocyt inh,MRP-1 activ,MRP resist rev
O=C(O)c1ccccc1-c1nc2ccccc2n1-c1ccccc1,-4,-1,nt
CC(C)c1ccc(NC(=O)C2CCCN(S(=O)(=O)c3cnc[nH]3)C2)cc1 (configuration not stated),0,1,8
CCc1nnc(NC(=O)C2CCCN2S(=O)(=O)c2ccc(C)cc2)s1 (configuration not stated),1,6.8*,-12
COCCCN=C(c1ccco1)n1c(=S)nc(-c2ccco2)n(CCCOC)c1=S,1,-5,-7
CC(NC(=O)c1ccc(F)cc1)c1ccccc1 (configuration not stated),0,-2,nt
CCc1nn2c(N)c(/C=C3\C=Nc4ccccc43)c(=O)nc2s1,-3,8.2*,nt
N#Cc1cc2c(nc1SCc1ccc(Cl)cc1)CCCC2,nt,6.8*,7
CCCCC(=O)NC1(C(F)(F)F)C(=O)N(CC(C)C)C2=C1C(=O)CC(C)(C)C2 (configuration not stated),-2,-2,nt
CSCCC(NS(=O)(=O)c1ccc(Cl)cc1)C(=O)OCC(=O)c1ccc(F)cc1 (configuration not stated),-7,-1,nt
CC(C)(C)c1ccc(CNc2cc(N3CCOCC3)ccc2[N+](=O)[O-])cc1,-4,-2,nt
Cc1c(Cc2ccccc2)sc(NC(=O)/C=C/c2cccc3ccccc23)c1C(N)=O,7,-4,nt
O=c1cc(O)c2sc3nc(-c4cccnc4)cc(C(F)(F)F)c3c2[nH]1,0,-3,nt
COCC(=O)n1nc(NCc2ccc(OC)cc2)nc1NCc1ccc(OC)cc1,-3,2,10
CS(=O)(=O)Nc1ccccc1C(=O)N1CCN(c2ccccc2)CC1,0,-2,8
O=C(N/N=C/c1cc(Br)ccc1O)c1ccccc1Cl,-4,4,nt
CCOC(=O)c1c(NC(=O)OC)sc(C(=O)N(CC)CC)c1C,-1,1,76*
O=C1NC(=O)C2(COC(c3ccccc3Cl)OC2)S1 (configuration not stated),-4,7.2*,nt
